Source: PubChem (The Scripps Research Institute Molecular Screening Center)
Hits are enriched below; roughly 3.5% of the tested compounds scored in any of these assays.
TEAD-YAP block = TEAD-YAP interaction inhibition. HEK-TIYL cells, TEAD-Gal4/YAP UAS-luciferase luminescence. inhibition, % at 9.12 µM. actives 1.4% (n = 640,000); in the data active = inhibition above about 32%;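 also: 0% = median of test compound wells and 100% = reference inhibitor wells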
GPR151 ag = human GPR151 activation | actives 1% (n = 650,000) | Q8TDV0 | PathHunter beta-arrestin GPR151 cells, luminescence | activation, % at 11.2 µM | AID 1508602; in the data active = activation above about 4.9%;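 also: 0% = median of compound wells and 100% = cells with positive control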
FBW7 act = human FBW7 E3 ligase activation, primary screen. AlphaScreen FBW7–phospho-cyclin E peptide binding, activator screen. AID 1259310. Q969H0. normalized activity (activation), % at 26.1 µM. actives 0.13% (n = 650,000); in the data active = normalized activity above about 1.9%;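 also: purified mutant Fbw7 with reduced substrate affinity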
MITF primary = human MITF inhibition, primary screen; AlphaScreen MITF homodimerization, bead proximity signal; inhibition, % at 2.6 µM; actives 0.91% (n = 650,000); AID 1259374; in the data active = inhibition above about 50%;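 also: 0% = vehicle wells with protein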
Target sequence (O75030 whole entry, looked up): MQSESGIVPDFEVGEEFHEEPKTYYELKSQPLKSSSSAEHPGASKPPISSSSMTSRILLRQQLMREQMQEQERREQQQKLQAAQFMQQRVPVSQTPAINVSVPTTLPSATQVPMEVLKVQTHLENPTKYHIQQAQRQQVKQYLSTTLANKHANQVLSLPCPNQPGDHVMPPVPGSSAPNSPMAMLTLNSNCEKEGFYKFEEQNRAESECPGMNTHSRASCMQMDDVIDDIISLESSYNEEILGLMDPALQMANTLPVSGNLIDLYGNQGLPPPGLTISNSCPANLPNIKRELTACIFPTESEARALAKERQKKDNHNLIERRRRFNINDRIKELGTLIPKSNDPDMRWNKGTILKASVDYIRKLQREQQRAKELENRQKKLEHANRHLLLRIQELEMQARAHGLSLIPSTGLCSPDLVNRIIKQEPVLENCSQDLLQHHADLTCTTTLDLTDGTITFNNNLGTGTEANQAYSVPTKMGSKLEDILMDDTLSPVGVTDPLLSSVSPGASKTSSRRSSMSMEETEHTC
Active calls of the source: *.

`Cc1cc([N+](=O)[O-])nn1CC(=O)NCc1ccc(F)cc1C(F)(F)F` gave TEAD-YAP block 44*, GPR151 ag -1, FBW7 act 0 and MITF primary 10.
Screening CCOc1cc(/C=C2\N=C(c3ccc4c(c3)OCO4)OC2=O)ccc1OC(C)=O returned TEAD-YAP block 10, GPR151 ag 0, FBW7 act 0 and MITF primary 7.
Screening COC(=O)c1ccccc1NC(=O)CSc1nnc(NC(=O)C2CCC2)s1 returned TEAD-YAP block -5, GPR151 ag -2, FBW7 act 0 and MITF primary -10.
COc1ccc(NC(=O)Cn2nnc(-c3ccccc3)n2)c(OC)c1 was read as TEAD-YAP block -5, GPR151 ag 0, FBW7 act 1 and MITF primary 13.
For CN1CCCN(C(=O)C2CC23CCN(C/C=C/c2ccco2)CC3)CC1 (configuration not stated) the results were TEAD-YAP block -2, GPR151 ag 0, FBW7 act 0 and MITF primary -14.
`COc1ccc(C(=O)COC(C)=O)cc1` gave TEAD-YAP block 2, GPR151 ag 0, FBW7 act 0 and MITF primary 3.
`COc1cccc(C2=CC(c3cc(Br)ccc3F)n3ncnc3N2)c1` (configuration not stated) gave TEAD-YAP block 47*, GPR151 ag 0, FBW7 act 0 and MITF primary 1.
CCN(CC)C(=O)C1CCCN(c2nc(Nc3cc(OC)c(OC)c(OC)c3)c3ncn(C(C)C)c3n2)C1 (configuration not stated) was read as TEAD-YAP block 34*, GPR151 ag 0, FBW7 act 0 and MITF primary 13.
For Nc1nc(Nc2ccccc2)nc2c1ncn2-c1ccsc1 the results were TEAD-YAP block 37*, GPR151 ag -2, FBW7 act 0 and MITF primary 13.
Screening Cc1cc(C(=O)CSc2nnc(N)s2)c(C)n1Cc1ccco1 returned TEAD-YAP block 37*, GPR151 ag -1, FBW7 act 0 and MITF primary 7.
Screening Cc1cc(Sc2nc3c(C)cccn3c(=O)c2C=O)ncn1 returned TEAD-YAP block -2, GPR151 ag 0, FBW7 act 1.9* and MITF primary -1.
COC1=C(O)C(=O)c2c(cc3oc(C(C)=O)c(O)c3c2O)C1=O was read as TEAD-YAP block 2, GPR151 ag -1, FBW7 act 0 and MITF primary 76*.
`Cc1ccc(NC(=O)c2cc3c(n(-c4ccc(C)cc4)c2=O)CCCC3=O)cc1` gave TEAD-YAP block -17, GPR151 ag -1, FBW7 act 0 and MITF primary 0.
CCn1c(O)c(C=Nc2ccccc2Cl)sc1=S was read as TEAD-YAP block 32*, GPR151 ag 0, FBW7 act 0 and MITF primary -3.
For C/C(=N\N=C1\NC(=O)C(CC(=O)Nc2ccccc2C(F)(F)F)S1)c1ccccc1 (configuration not stated) the results were TEAD-YAP block 3, GPR151 ag 0, FBW7 act 0 and MITF primary 0.
`O=c1nc(N/N=C/c2ccccc2)cn[nH]1` gave TEAD-YAP block 23, GPR151 ag 1, FBW7 act -1 and MITF primary -2.
For O=C(CC1C(=O)NCCN1C1Cc2ccccc2C1)NCCc1cccs1 (configuration not stated) the results were TEAD-YAP block 4, GPR151 ag 2, FBW7 act 0 and MITF primary -10.
OC1CCC(Nc2nccc(NCc3cccc(C(F)(F)F)c3)n2)CC1 (configuration not stated) was read as TEAD-YAP block 48*, GPR151 ag 1, FBW7 act 0 and MITF primary 4.
`COC(=O)C(C)Oc1ccc2c(C)c(Cc3ccccc3)c(=O)oc2c1` (configuration not stated) gave TEAD-YAP block -6, GPR151 ag 0, FBW7 act 0 and MITF primary -19.
Cc1cc(-c2ccc(N=Nc3ccc4c(S(=O)(=O)O)cc(S(=O)(=O)O)c(N)c4c3O)c(C)c2)ccc1N=Nc1ccc2c(S(=O)(=O)O)cc(S(=O)(=O)O)c(N)c2c1O was read as GPR151 ag 0, FBW7 act 0 and MITF primary 78*.
`CCOC(=O)N1CCN(c2cc(=O)n(C)c(=O)n2Cc2cc(C)cc(C)c2)CC1` gave TEAD-YAP block -6, GPR151 ag 0, FBW7 act 0 and MITF primary 4.
`COc1ccc(-n2nc(C(=O)NCC(=O)NCC3COc4ccccc4O3)c3ccccc3c2=O)cc1OC` (configuration not stated) gave TEAD-YAP block 36*, GPR151 ag 0, FBW7 act 0 and MITF primary -2.
Screening Cc1c(C(=O)N2CCN(Cc3ccccc3)CC2)sc2ncnc(N3CCN(c4ccccn4)CC3)c12 returned TEAD-YAP block 37*, GPR151 ag 3, FBW7 act 0 and MITF primary -10.
`O=C(Nc1ccc2nn(-c3ccccc3)nc2c1)C(F)(F)F` gave TEAD-YAP block -16, GPR151 ag 0, FBW7 act 0 and MITF primary -17.
For O=C(Nc1ncc([N+](=O)[O-])s1)c1cccnc1 the results were TEAD-YAP block -24, GPR151 ag -11, FBW7 act 0 and MITF primary 3.
CCN(c1ccc(OC)cc1)c1ncnc2nc[nH]c12 was read as TEAD-YAP block 37*, GPR151 ag -1, FBW7 act 1 and MITF primary 6.
For O=S(=O)(c1ccc2c(c1)N=Cc1c(F)cccc1O2)N1CCOCC1 the results were TEAD-YAP block 45*, GPR151 ag 0, FBW7 act 0 and MITF primary -11.
For Cc1ccc(C(=O)Nc2ccc(Cc3ccncc3)cc2)cc1 the results were TEAD-YAP block 10, GPR151 ag -1, FBW7 act 0 and MITF primary -7.
Screening CCOc1ccc(CCNC(=O)NC(C)(C)C)cc1OCC returned TEAD-YAP block 3, GPR151 ag 1, FBW7 act 0 and MITF primary 6.
Screening CC(=O)c1cccc(NC(=O)Nc2ccccc2C(N)=O)c1 returned TEAD-YAP block 16, GPR151 ag -5, FBW7 act 0 and MITF primary -24.
COCc1cc(CN2CCN(c3ccccc3OC)CC2)c(O)c2ncccc12 was read as TEAD-YAP block 42*, GPR151 ag 4, FBW7 act 0 and MITF primary 107*.
`c1cnn(Cc2ccc(Nc3nccc(-c4cncc(N5CCOCC5)c4)n3)cc2)c1` gave TEAD-YAP block 65*, GPR151 ag 1, FBW7 act 0 and MITF primary 7.
For COc1cc(C2Nc3ccc(C(=O)c4ccccc4)cc3NC3=C2C(=O)CC(C)(C)C3)ccc1O (configuration not stated) the results were TEAD-YAP block 41*, GPR151 ag 0, FBW7 act 0 and MITF primary -1.
Screening CCCOC(=O)CSC1=C(C#N)C(c2cccc(Cl)c2)CC(=O)N1 (configuration not stated) returned TEAD-YAP block 62*, GPR151 ag 0, FBW7 act 0 and MITF primary 2.
Nc1ccc2nc(/C=C/c3nc4ccc(N)cc4[nH]3)[nH]c2c1 was read as TEAD-YAP block 16, GPR151 ag 2, FBW7 act 0 and MITF primary 20.
CCNC(=O)c1ccc2[nH]c(C)c(C)c2c1 was read as TEAD-YAP block -32, GPR151 ag 0, FBW7 act 0 and MITF primary 6.
